Measured values taken from PubChem BioAssay (NCI).
Compounds without any hit were thinned out: in the full panel of roughly 83,000, 20% have a hit.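 Method: cells in 96-well plates; compound added at one concentration; 48 h incubation; percent growth measured; values under 10 scored active.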 Active and inactive are the calls of the source.

What was measured:
Assay in all cases: NCI-60 one-dose screen, 48 h (100 = growth as untreated, 0 = no growth, -100 = all killed)
Details in all cases: 10 µM unless noted
[1] = system: SR leukemia
[2] = system: RPMI-8226 leukemia
[3] = system: OVCAR-8 ovarian
[4] = system: OVCAR-5 ovarian
[5] = system: OVCAR-4 ovarian
[6] = system: SK-OV-3 ovarian
[7] = system: OVCAR-3 ovarian
[8] = system: HS 578T breast
[9] = system: NCI/ADR-RES ovarian
[10] = system: T-47D breast
[11] = system: BT-549 breast
[12] = system: MDA-MB-435 melanoma
[13] = system: SW-620 colon
[14] = system: MCF7 breast
[15] = system: HCT-116 colon
[16] = system: KM12 colon
[17] = system: IGROV1 ovarian
[18] = system: HCC-2998 colon

Measured: growth

O=C(CCCCCCN1CC(=O)N2[C@@H](c3ccccc3)c3[nH]c4ccccc4c3C[C@H]2C1=O)NO
inactive: [1] 37.2% | [2] 26.7% | [3] 39.6% | [4] 58% | [5] 65.6% | [6] 70.1% | [7] 55.5% | [8] 68.8% | [9] 77.9% | [10] 25.7% | [11] 91.5% | [12] 46.1% | [13] 38.7% | [14] 47.1% | [15] 20.9% | [16] 65.2%

CN1CCN(c2ccc(NC(=O)Nc3ccc4c(ccn4-c4cccc(C(N)=O)n4)c3)cc2C(F)(F)F)CC1
inactive: [1] 14.6% | [3] 77.6% | [4] 85.3% | [5] 84.9% | [17] 80.1% | [7] 102% | [8] 22.1% | [9] 94.5% | [10] 80.6% | [11] 89.9% | [14] 10.7% | [15] 12.3% | [18] 63.4% | [16] 22%
active: [2] -17.5% | [12] -45.2% | [13] -10.5%

CCOC(=O)c1nn(-c2ccc(C)cc2)c(=O)c2c(N)c(C#N)c(-c3ccc(OC)cc3)cc12
inactive: [1] 127% | [2] 98.6% | [3] 101% | [4] 94.3% | [5] 101% | [17] 80.2% | [7] 108% | [8] 90.1% | [9] 106% | [10] 102% | [11] 130% | [12] 106% | [13] 94.4% | [14] 95.5% | [15] 99.4% | [18] 110% | [16] 95.5%

Cc1ccc(/C=C/CC(=O)Nc2ccc(C(=O)Nc3ccc(F)cc3N)cc2)cn1
inactive: [1] 46.1% | [2] 19.8% | [3] 48.4% | [4] 55.7% | [5] 62.1% | [17] 65.5% | [7] 79.5% | [8] 56.7% | [9] 90% | [10] 28.6% | [11] 73% | [12] 47.2% | [13] 46.3% | [14] 39.6% | [15] 39% | [18] 64.6% | [16] 75.2%

C/C(=C(/C)C1CC1CCN(C(=O)c1ccc([N+](=O)[O-])cc1)S(=O)(=O)c1ccc(C)cc1)C1CCCCC1 (stereo not given)
inactive: [1] 94.8% | [2] 85.7% | [3] 97.6% | [4] 101% | [5] 90.8% | [17] 111% | [7] 96.2% | [8] 102% | [9] 94.3% | [10] 77.3% | [11] 136% | [12] 99.4% | [13] 96.7% | [14] 86.9% | [15] 89.9% | [18] 112% | [16] 89.6%

O=C(NNc1nc2cc(F)cc(F)c2n2cccc12)c1ncccn1
active: [9] -1.21% | [10] 3.06% | [14] 9.91%
inactive: [1] 13.2% | [2] 12.7% | [3] 16.7% | [4] 40.5% | [5] 20.9% | [17] 14% | [7] 16.3% | [8] 42.8% | [11] 20.6% | [12] 24.6% | [13] 21.6% | [15] 20.1% | [18] 51.9% | [16] 22.3%

COc1cc(/C=N/Nc2ccnc3cc(Cl)ccc23)cc(OC)c1O
inactive: [6] 109% | [11] 103%
active: [1] -23.9% | [2] -9.43% | [3] -56% | [4] -5% | [5] -50.2% | [8] -38.8% | [9] 2.57% | [10] -56.5% | [12] -85.9% | [13] -30.4% | [14] -72.3% | [15] -68.7% | [18] -81.9%

O=c1c2ccccc2nc(COc2ccccc2)n1/N=C/C=C/c1ccccc1
inactive: [1] 85.7% | [2] 87.5% | [3] 100% | [4] 98.8% | [5] 90% | [17] 90.2% | [7] 103% | [8] 94.4% | [9] 91.8% | [10] 94.6% | [11] 135% | [12] 99.8% | [13] 91.5% | [14] 83.8% | [15] 96.5% | [18] 101% | [16] 111%

COc1cc2cc(Oc3ccc(NC(=O)Nc4cccc(C(F)(F)F)c4)cc3)c(C)nc2cc1OCCN(C)C
inactive: [1] 26.1% | [2] 92.3% | [3] 97.9% | [4] 108% | [5] 92.9% | [6] 107% | [7] 122% | [8] 112% | [9] 93.9% | [10] 91.8% | [11] 119% | [12] 96.6% | [13] 111% | [14] 69.2% | [15] 82.8% | [18] 105% | [16] 98.2%

O=S(=O)(NC1CC2CCC1C2)c1ccc2c(c1)C(=NO)c1cc(S(=O)(=O)NC3CC4CCC3C4)ccc1-2 (stereo not given)
inactive: [3] 67% | [4] 42.5% | [6] 86.4% | [8] 86% | [9] 63.7% | [11] 31.7% | [12] 27.1% | [14] 25.3% | [15] 20.3% | [18] 38.9% | [16] 45.9%
active: [1] -7.47% | [2] -24.6% | [5] -52.4% | [10] -0.508% | [13] -63.4%

C/C(=N\NC(=S)Nc1ccc(Br)cc1)c1cc2ccccc2oc1=O
inactive: [2] 16.3% | [4] 41.3% | [5] 28.2% | [6] 26.1% | [17] 24.6% | [9] 11.4% | [10] 43.1% | [12] 11.4% | [13] 27.7% | [15] 16.3%
active: [1] 0.863% | [3] 5.84% | [11] 8.5% | [14] 6.49% | [16] 0.612%

NC(=O)c1c(NC(=O)c2cccc(OC(F)(F)F)c2)sc2c1CCC(=O)C2
inactive: [1] 30% | [3] 53% | [4] 62.5% | [5] 13.8% | [17] 36.4% | [7] 67.2% | [8] 40.4% | [9] 57.5% | [10] 28.1% | [11] 28.4% | [12] 64.7% | [13] 18.3% | [14] 27.4% | [15] 15.6% | [18] 104%
active: [2] 6.56%

O=C(NNc1nc2cc(F)cc(F)c2n2cccc12)c1ccncn1
inactive: [3] 12.5% | [4] 40.9% | [17] 15.1% | [8] 34% | [11] 12.2% | [12] 26.3% | [13] 20.8% | [15] 18.6% | [18] 57.5% | [16] 21.6%
active: [1] 4.42% | [2] 9.13% | [5] 4.29% | [7] 8.94% | [9] 1.44% | [10] -1.57% | [14] 4.99%

CC(C)=CCC[C@](C)(O)[C@H]1CC[C@]2(C)[C@@H]1CC[C@@H]1[C@@]3(C)CCC(NC(=O)c4ccccc4C(=O)O)C(C)(C)[C@@H]3CC[C@]12C (stereo not given in full)
inactive: [1] 86.9% | [2] 90.9% | [3] 96.3% | [4] 94.9% | [5] 105% | [6] 104% | [8] 89.2% | [9] 98.3% | [10] 79.4% | [11] 113% | [12] 51.2% | [13] 91% | [14] 73% | [15] 86.9% | [18] 96.5% | [16] 87.9%

Oc1ccc(CSc2nnc(-c3ccc(Oc4ccccc4)cc3)n2-c2ccccc2)c2cccnc12
active: [2] 7.82% | [9] 6.26% | [10] 4.84% | [14] 4.86%
inactive: [1] 45.8% | [3] 16.5% | [4] 42.7% | [6] 14.1% | [17] 11.7% | [7] 19.3% | [8] 18.7% | [11] 21.7% | [12] 13.7% | [13] 12.8% | [15] 14.5% | [18] 30.3% | [16] 17.7%

Fc1ccc(-c2cc3nc(C(Cl)Cl)nc(-c4cccs4)n3n2)cc1
active: [2] -3.54% | [4] 9.21% | [7] -26.2% | [8] -5.63% | [9] 5.56% | [13] 2.69% | [14] 3.99% | [15] -2.24% | [18] -61.5% | [16] -30.5%
inactive: [1] 83.8% | [3] 24% | [6] 32% | [17] 61.2% | [10] 25.2% | [11] 92% | [12] 14.3%

Cc1ccc(NC(=O)c2cccc(CN3CCN(C)CC3)c2)cc1Oc1ccc(-c2[nH]nc3ncnc(N)c23)cc1
active: [1] 6.56%
inactive: [2] 48.7% | [3] 83.1% | [5] 81.9% | [6] 78.8% | [17] 63.3% | [7] 79.6% | [8] 64.2% | [9] 101% | [10] 82.6% | [11] 95.8% | [12] 56.3% | [13] 48.6% | [14] 41.4% | [15] 57.4% | [18] 99.4% | [16] 37.4%

NS(=O)(=O)Oc1ccc2nc(Nc3ccc(F)c(F)c3)ccc2c1
inactive: [1] 60.5% | [2] 86.7% | [3] 96.1% | [4] 91.6% | [6] 111% | [17] 94.4% | [8] 104% | [9] 94.6% | [10] 90% | [12] 89% | [13] 105% | [14] 93.2% | [15] 92.2% | [16] 58.9%
